Laboratory results reported in PubChem BioAssay (NCATS).
Results filed as inconclusive are left out. Unmarked numbers belong to inactive results. Calls of active or inactive are those of the source. Calls come from the whole dose curve; as a rule, active = well fitted cell-killing curve with a large enough effect; inconclusive = small, poorly fitted or top-dose-only effect, or effect the other way; inactive = no such curve, though single readings can be large or run the other way.

How the values were obtained:
[1] = Quantitative High-Throughput drug screen in 47 multiple myeloma cell lines against the NCATS MIPE library collection: OCIMY5_PLB cell viability assay (AID 1918988); note: nearly all actives have a fitted effect of over 65% in size
In short: (§1)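 ATP-based luminescence (CellTiter-Glo, 5 min RT incubation) quantified surviving cells following two days' treatment with MIPE 4.0 agents at 37 °C, 5% CO2.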

[2] = Quantitative High-Throughput drug screen in 47 multiple myeloma cell lines against the NCATS MIPE library collection: OPM1_PLB cell viability assay (AID 1918989); note: nearly all actives have a fitted effect of over 40% in size
In short: as §1

[3] = Quantitative High-Throughput drug screen in 47 multiple myeloma cell lines against the NCATS MIPE library collection: U266_ATCC cell viability assay (AID 1919864); note: nearly all actives have a fitted effect of over 35% in size;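 for viability (% of DMSO control): 0% = media-only wells without cells and 100% = DMSO-only wells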
In short: as §1

[4] = Quantitative High-Throughput drug screen in 47 multiple myeloma cell lines against the NCATS MIPE library collection: XG6_PLB cell viability assay (AID 1919865); note: nearly all actives have a fitted effect of over 40% in size
In short: as §1

[5] = Quantitative High-Throughput drug screen in 47 multiple myeloma cell lines against the NCATS MIPE library collection: XG1_PLB cell viability assay (AID 1919866); note: nearly all actives have a fitted effect of over 35% in size
In short: as §1

[6] = Quantitative High-Throughput drug screen in 47 multiple myeloma cell lines against the NCATS MIPE library collection: VP6_DJ cell viability assay (AID 1919867); note: nearly all actives have a fitted effect of over 40% in size
In short: as §1

[7] = Quantitative High-Throughput drug screen in 47 multiple myeloma cell lines against the NCATS MIPE library collection: PE2_PLB cell viability assay (AID 1919869); note: nearly all actives have a fitted effect of over 35% in size
In short: as §1

[8] = Quantitative High-Throughput drug screen in 47 multiple myeloma cell lines against the NCATS MIPE library collection: UTMC2_PLB cell viability assay (AID 1919868); details: CellTiter-Glo ATP luminescence, 48 h; viability (% of DMSO control): at 45.8 µM (top of the series); note: nearly all actives have a fitted effect of over 55% in size;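 for viability (% of DMSO control): 100% = DMSO-only wells and 0% = media-only wells without cells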
In short: as §1

[9] = Quantitative High-Throughput drug screen in 47 multiple myeloma cell lines against the NCATS MIPE library collection: PCM6_Riken cell viability assay (AID 1919870); note: nearly all actives have a fitted effect of over 30% in size
In short: as §1

[10] = Quantitative High-Throughput drug screen in 47 multiple myeloma cell lines against the NCATS MIPE library collection: SKMM1_PLB cell viability assay (AID 1919863); details: SKMM1 myeloma viability, CellTiter-Glo ATP, 48 h; viability: stronger effect = lower value; note: nearly all actives have a fitted effect of over 35% in size
In short: as §1
Potency is the fitted concentration of half-maximal effect.

SMILES	Potency [1]	Potency [2]	Potency [3]	Potency [4]	Potency [5]	Potency [6]	Potency [7]	Potency [8]	Potency [9]	Potency [10]	viability [10]
S=C(NCc1ccc2c(c1)OCO2)N1CCN(c2ncnc3c2oc2ccccc23)CC1	9.59 µM (active)	2.41 µM (active)	12.1 µM (active)	2.41 µM (active)	0.96 µM (active)	0.96 µM (active)	6.79 µM (active)				
CC(C)(C)NCC(O)c1ccc(O)c(CO)c1 (centres undefined)	0.0148 µM (active)	inactive	inactive	inactive	inactive			inactive			
CC(=O)NC(C)c1ccc(Oc2ccc(OC(C)C)cc2)cc1 (centres undefined)	16.6 µM (active)	1.48 µM (active)	inactive		16.6 µM (active)		16.6 µM (active)		16.6 µM (active)		
CN(C)c1ccc(Nc2nc(N)n(C(=O)c3c(F)cccc3F)n2)cc1	11.8 µM (active)	5.26 µM (active)	18.7 µM (active)	3.72 µM (active)	0.935 µM (active)		5.9 µM (active)		13.2 µM (active)		
O=C1[C@H](Cc2ccc(O)cc2)N2C(=O)CCN(C(=O)NCc3ccccc3)[C@H]2CN1Cc1cccc2ccccc12	4.18 µM (active)	8.33 µM (active)		4.18 µM (active)	9.35 µM (active)		4.69 µM (active)			6.62 µM (active)	
CC(C[N+](C)(C)C)OC(N)=O (centres undefined)	16.6 µM (active)	inactive	inactive				inactive		inactive		
Cc1cc2c(C(C)C)c(O)c(O)c(C=O)c2c(O)c1-c1c(C)cc2c(C(C)C)c(O)c(O)c(C=O)c2c1O	14.8 µM (active)	10.5 µM (active)		7.43 µM (active)	8.33 µM (active)		5.9 µM (active)	5.9 µM (active)	6.62 µM (active)	29.6 µM (active)	
CCn1cc(C(=O)O)c(=O)c2cc(F)c(N3CCNC(C)C3)c(F)c21 (centres undefined)	inactive	11.8 µM (active)		inactive	inactive	inactive	inactive		inactive		140%
O=C(Nc1cccnc1)N1CCC(Cc2cccc(Oc3ccc(C(F)(F)F)cn3)c2)CC1	18.7 µM (active)	18.7 µM (active)	18.7 µM (active)	14.8 µM (active)		10.5 µM (active)	16.6 µM (active)				
CN[C@@H](C)C(=O)N[C@H]1CCCC[C@H]2CC[C@@H](C(=O)N[C@@H](c3ccccc3)c3cn(CCCCc4ccc(CCCCn5cc([C@@H](NC(=O)[C@@H]6CC[C@@H]7CCCC[C@H](NC(=O)[C@H](C)NC)C(=O)N76)c6ccccc6)nn5)cc4)nn3)N2C1=O	16.6 µM (active)	16.6 µM (active)		20.9 µM (active)	23.5 µM (active)	18.7 µM (active)	18.7 µM (active)			0.0037 µM (active)	
COc1ccc(-c2oc3cc(OC)ccc3c2C(=O)c2ccc(C#N)cc2)cc1	inactive	inactive	16.6 µM (active)	3.32 µM (active)	8.33 µM (active)		inactive				
CC1(C)SCCN(S(=O)(=O)c2ccc(OCC#CCO)cc2)[C@@H]1C(=O)NO	5.26 µM (active)	inactive			inactive		inactive			0.118 µM (active)	
CCCCCCCc1ccc(CCc2cccc(O)c2C(=O)O)cc1	16.6 µM (active)	20.9 µM (active)	inactive				20.9 µM (active)				
Cc1cccc(-c2nn(C(=S)Nc3ccccc3)cc2-c2ccnc3ccccc23)n1	1.48 µM (active)	6.62 µM (active)		inactive			7.43 µM (active)				
CCOc1ccc(Cc2cc([C@@H]3O[C@H](CO)[C@@H](O)[C@H](O)[C@@H]3O)ccc2Cl)cc1	inactive	14.8 µM (active)	inactive	3.32 µM (active)		16.6 µM (active)	inactive				
Cc1cc(Nc2nc(N[C@@H](C)c3ncc(F)cn3)ncc2Cl)n[nH]1	7.43 µM (active)	18.7 µM (active)	9.35 µM (active)	2.96 µM (active)	2.64 µM (active)	6.62 µM (active)	10.5 µM (active)		6.62 µM (active)		
Oc1cccc(-c2nc(N3CCOCC3)c3oc4ncccc4c3n2)c1	0.382 µM (active)	0.0855 µM (active)	0.054 µM (active)	0.136 µM (active)			0.0855 µM (active)				
CNC(=O)c1ccc(N2C(=S)N(c3ccc(C#N)c(C(F)(F)F)c3)C(=O)C2(C)C)cc1F	inactive	inactive			13.2 µM (active)		inactive				
OC(CCN1CCCCC1)(c1ccccc1)C1CC2C=CC1C2 (centres undefined)	inactive	inactive	inactive	inactive	inactive	inactive	inactive				
O=C(NOC[C@H](O)CO)c1ccc(F)c(F)c1Nc1ccc(I)cc1F	inactive	1.48 µM (active)	16.6 µM (active)	0.0074 µM (active)	0.0296 µM (active)	0.0372 µM (active)	0.0662 µM (active)		inactive		
CCN(c1ccccc1)c1cc(NC)[n+](C)c(C)n1	20.9 µM (active)	inactive		inactive	inactive		inactive	inactive	inactive		
Clc1cccc(Cl)c1NC1=NCCN1	inactive	inactive	inactive	inactive	inactive	5.26 µM (active)	inactive		inactive		

SMILES	Potency [1]	Potency [2]	Potency [3]	Potency [4]	Potency [5]	Potency [6]	Potency [7]	Potency [8]	Potency [9]	Potency [10]	viability [10]
COc1cc(Oc2ccnc3cc(OC)c(OC)cc23)ccc1NC(=O)NC(C)c1nccs1 (centres undefined)	16.6 µM (active)	20.9 µM (active)	inactive				23.5 µM (active)				
Nc1nccc(-c2ccc3noc(-c4ccc(Cl)cc4)c3c2)n1	18.7 µM (active)	inactive		2.64 µM (active)	3.72 µM (active)						
Cc1cc(-c2ccc(CC(=O)Nc3ccc(-c4cccnc4)cc3)cc2)ccn1	16.6 µM (active)	20.9 µM (active)			18.7 µM (active)	11.8 µM (active)			11.8 µM (active)		
Cc1ccc(N(CC2=NCCN2)c2cccc(O)c2)cc1	23.5 µM (active)	23.5 µM (active)							inactive	29.6 µM (active)	
O=C(Nc1ccc(F)c(C(F)(F)F)c1)Nc1nnc(-c2ccncc2)s1	2.35 µM (active)	13.2 µM (active)				4.18 µM (active)				8.33 µM (active)	
Nc1ncnc2nc(-c3ccc(N4CCOCC4)nc3)cc(-c3cccc(Br)c3)c12	16.6 µM (active)	20.9 µM (active)		10.5 µM (active)	16.6 µM (active)		18.7 µM (active)				
CNC[C@H](O)c1cccc(O)c1	0.332 µM (active)	inactive		inactive	inactive		inactive				
CCOc1cc(N2CCC(O)CC2)ccc1Nc1ncc2c(n1)N(C)c1ccccc1C(=O)N2C	14.8 µM (active)	2.96 µM (active)			5.9 µM (active)		3.72 µM (active)		14.8 µM (active)	11.8 µM (active)	
COc1ccccc1[C@H](c1cccc2ccccc12)[C@@](C)(C#N)C(=O)N1CCC(c2cccc(C(F)(F)F)c2)CC1	4.69 µM (active)	5.9 µM (active)		4.69 µM (active)	3.32 µM (active)		5.9 µM (active)		5.9 µM (active)	5.9 µM (active)	
CC[C@H](Nc1ncnc2nc[nH]c12)c1nc2cccc(F)c2c(=O)n1-c1ccccc1	20.9 µM (active)	14.8 µM (active)		13.2 µM (active)				5.9 µM (active)		16.6 µM (active)	
COc1ccc2c3n(c(=NC(=O)c4cccnc4)nc2c1OC)CCN3	3.72 µM (active)	16.6 µM (active)		0.59 µM (active)	1.48 µM (active)		11.8 µM (active)	3.32 µM (active)		0.148 µM (active)	
Cc1csc(NC(=O)c2sc3nc4c(c(C(F)(F)F)c3c2N)CCC4)n1	20.9 µM (active)		7.43 µM (active)	inactive	2.35 µM (active)		inactive				
CNCc1ccc(-c2[nH]c3cc(F)cc4c3c2CCNC4=O)cc1	inactive	inactive					inactive				
CCOC(=O)N[C@@H]1CC[C@@H]2[C@@H](C1)C[C@H]1C(=O)O[C@H](C)[C@H]1[C@@H]2C=Cc1ccc(-c2cccc(F)c2)cn1	23.5 µM (active)				16.6 µM (active)				inactive		
Clc1ccc(Nc2nnc(Cc3ccncc3)c3ccccc23)cc1	6.62 µM (active)			2.09 µM (active)		23.5 µM (active)			14.8 µM (active)		
C[C@H](NC(=O)Cc1cc(F)cc(F)c1)C(=O)N[C@@H]1C(=O)N(C)c2ccccc2-c2ccccc21	16.6 µM (active)		16.6 µM (active)	4.69 µM (active)		inactive	5.9 µM (active)				
C#Cc1cccc(Nc2ncnc3cc(OCCOC)c(OCCOC)cc23)c1	5.9 µM (active)		13.2 µM (active)	0.0833 µM (active)							
O=C(Nc1nc2ccccc2n1CCN1CCOCC1)c1cccc([N+](=O)[O-])c1	5.9 µM (active)		14.8 µM (active)	1.32 µM (active)	4.18 µM (active)		1.05 µM (active)		1.87 µM (active)		
CN(C)c1ccc(C2Nc3ccc4ccccc4c3C3=C2C(=O)CC(C)(C)C3)cc1Br (centres undefined)	23.5 µM (active)		inactive				5.26 µM (active)				
O=C(O)CCc1ccc(NCc2cccc(Oc3ccccc3)c2)cc1	inactive			inactive	inactive		inactive		inactive		111%
CCCS(=O)(=O)Nc1ccc(F)c(C(=O)c2c[nH]c3ncc(-c4ccc(Cl)cc4)cc23)c1F	13.2 µM (active)		5.26 µM (active)	2.96 µM (active)	7.43 µM (active)		11.8 µM (active)		5.26 µM (active)		
Cn1cnc2c(F)c(Nc3ccc(Br)cc3Cl)c(C(=O)NOCCO)cc21	9.35 µM (active)		5.26 µM (active)	0.418 µM (active)	0.0935 µM (active)		0.235 µM (active)			1.18 µM (active)	
